Experimental data reported in PubChem BioAssay.
Calls of active or inactive are those of the source.

Key:
[1] = small molecules captured by biotinylated probe aFSTL3 – biochemical, small-molecule microarray, fluorescence 635/667, stem cell growth factor project, primary screen (AID 1064); conditions: higher = more signal;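 note: measures binding of the biotinylated anti-FSTL3 antibody to printed compounds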
[2] = binders from COS7 lysate, DM2A8 probe, primary screen, torsin A project, cell lysate, small-molecule microarray, fluorescence 635/667 (AID 1065); conditions: higher = more signal, COS7 lysate expressing mutant human TOR1A
[3] = small molecules captured by biotinylated probe aFGF2 – biochemical, small-molecule microarray, fluorescence 635/667, stem cell growth factor project, primary screen (AID 1067); conditions: higher = more signal;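 note: measures binding of biotinylated aFGF2 protein to printed compounds on slides; z-score merges feature fluorescence and signal-to-noise across triplicate slides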
[4] = small molecules captured by biotinylated probe aFGF10 – biochemical, small-molecule microarray, fluorescence 635/667, stem cell growth factor project, primary screen (AID 1071); conditions: higher = more signal;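 note: score merges 667 nm spot intensity and signal to noise from triplicate slides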
[5] = target: Neurogenic locus notch homolog protein 2 (Homo sapiens) (UniProt Q04721); assay: small molecules binding Notch2 protein – biochemical, small-molecule microarray, 635 nm fluorescence, stem cell growth factors, primary screen (AID 1073); conditions: higher = more signal
[6] = target: Pro-neuregulin-1, membrane-bound isoform (Homo sapiens) (UniProt Q02297); assay: small molecules binding neuregulin-1 protein – biochemical, small-molecule microarray, fluorescence 635/667, psychiatric disease protein project, primary screen (AID 1075); conditions: NRG1 binding, 635 nm fluorescence, higher = more signal;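 note: score combines 667 nm spot fluorescence with signal to noise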
[7] = tested on: Neuregulin-1 EGF-like domain; assay: small molecules binding NRG1 EGF domain – biochemical, small-molecule microarray, 635 nm fluorescence, primary screen (AID 1081); conditions: higher = more signal;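 note: binding of the protein to compounds printed on small-molecule microarray slides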
[8] = FRG1 expression reporter modulators in myotubes – cell-based, C2C12 myotubes, firefly/Renilla luciferase, luminescence, FRG1 inhibition for FSHD, primary screen (AID 1084); conditions: FRG1 promoter luciferase, higher = more signal, called active from +8 up or from −8 down
[9] = small molecules captured by biotinylated probe aFST – biochemical, small-molecule microarray, fluorescence 635/667, stem cell growth factor project, primary screen (AID 1086); conditions: higher = more signal;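 note: score merges 667 nm fluorescence with signal-to-noise of each printed compound spot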
[10] = binders of probe aHhip on microarray, primary screen, stem cell growth factor project, biochemical, small-molecule microarray, fluorescence 635/667 (AID 1087); conditions: higher = more signal;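 note: score merges spot fluorescence at 667nm with spot signal to noise ratio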
[11] = tested on: PRMT1 (protein arginine N-methyltransferase 1); assay: small molecules binding arginine methyltransferase PRMT1 – biochemical, small-molecule microarray, 635 nm fluorescence, primary screen (AID 1088); conditions: higher = more signal;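 note: binding of Prmt1 protein to compounds spotted on small-molecule microarray slides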
[12] = growth effects on S. cerevisiae YJM789 – YJM789 clinical isolate, OD600, 24 h, basal, primary screen (AID 1089); conditions: higher = more signal, called active from +8 up or from −8 down;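 note: growth of clinical yeast isolate S. cerevisiae YJM 789 seeded 1000 cells per well; test concentration not given here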
[13] = S. pombe growth modifiers, basal conditions – strain 972, OD600, 24 h, no modulator, primary screen (AID 1090);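 note: basal condition with compound alone and no growth modifier present; test concentration not given here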; conditions: S. pombe 972 growth, higher = more signal, called active from +8 up or from −8 down
[14] = budding yeast growth modifiers under rapamycin – strain BY4716, OD600, 96 h, primary screen (AID 1091); note: test concentration not given here; conditions: S. cerevisiae BY4716 + rapamycin, higher = more signal, called active from +8 up or from −8 down
[15] = target: Torsin-1A-interacting protein 2 (Homo sapiens) (UniProt Q8NFQ8); assay: small molecules binding lysate-expressed LULL1 – cell lysate, human LULL1 lysate, 635/667 nm fluorescence, primary screen (AID 1092); conditions: small-molecule microarray, hLULL1 lysate binding, 635 nm fluorescence; higher = more signal;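 note: probe is lysate of COS7 cells overexpressing human LULL1; score merges per-feature 667 nm fluorescence with signal-to-noise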
[16] = optical density change of DRC41 E. coli – strain DRC41, OD650, 24 h, E. coli filamentation project, primary screen (AID 1093);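 note: MC1000 strain lacking acrAB efflux and sulA so SOS filamentation is blocked; test concentration not given here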; conditions: E. coli DRC41 growth, higher = more signal, called active from +8 up or from −8 down
[17] = probe aLefty2 binding to arrayed compounds – biochemical, biotinylated probe, 635/667 nm fluorescence, primary screen (AID 1094); conditions: small-molecule microarray, higher = more signal;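 note: score merges spot fluorescence near 667 nm with spot signal-to-noise ratio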
[18] = tested on: Noggin (protein binding on small-molecule microarray); assay: small molecules binding Noggin protein – biochemical, 635/667 nm fluorescence, primary screen (AID 1095); conditions: 635 nm fluorescence, higher = more signal;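 note: score merges 667 nm feature fluorescence with signal to noise over triplicate slides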
[19] = target: Neurogenic locus notch homolog protein 3 (Homo sapiens) (UniProt Q9UM47); assay: small molecules binding NOTCH3 protein – biochemical, 635/667 nm fluorescence, primary screen (AID 1096); conditions: small-molecule microarray, 635 nm fluorescence, higher = more signal
[20] = probe aEGFR binding to arrayed compounds – biochemical, biotinylated probe, 635/667 nm fluorescence, primary screen (AID 1097); conditions: small-molecule microarray, higher = more signal;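 note: probe is a biotinylated anti-EGFR antibody binding compounds printed on slides; score combines fluorescence near 667 nm and signal to noise of each spot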

Chain of Pro-neuregulin-1, membrane-bound isoform (Homo sapiens) (Q02297 whole entry, looked up, the tested form may be a part, canonical isoform): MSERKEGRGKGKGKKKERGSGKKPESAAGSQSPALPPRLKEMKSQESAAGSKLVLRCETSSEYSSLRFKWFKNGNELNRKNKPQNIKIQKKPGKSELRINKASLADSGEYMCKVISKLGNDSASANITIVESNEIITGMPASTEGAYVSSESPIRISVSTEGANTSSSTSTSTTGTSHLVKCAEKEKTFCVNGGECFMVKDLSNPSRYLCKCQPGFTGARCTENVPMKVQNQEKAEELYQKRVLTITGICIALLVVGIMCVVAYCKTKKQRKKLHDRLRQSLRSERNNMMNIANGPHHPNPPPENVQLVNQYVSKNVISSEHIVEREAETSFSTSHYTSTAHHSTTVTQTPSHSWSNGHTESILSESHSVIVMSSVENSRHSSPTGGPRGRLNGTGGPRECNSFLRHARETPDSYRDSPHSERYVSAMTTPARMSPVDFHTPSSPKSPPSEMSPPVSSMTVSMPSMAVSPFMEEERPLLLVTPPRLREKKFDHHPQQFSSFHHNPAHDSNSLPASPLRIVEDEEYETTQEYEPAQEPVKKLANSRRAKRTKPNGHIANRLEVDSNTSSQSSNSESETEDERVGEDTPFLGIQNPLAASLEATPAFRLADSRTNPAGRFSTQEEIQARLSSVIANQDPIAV
Chain of Neurogenic locus notch homolog protein 2 (Homo sapiens) (Q04721 whole entry, looked up, canonical isoform): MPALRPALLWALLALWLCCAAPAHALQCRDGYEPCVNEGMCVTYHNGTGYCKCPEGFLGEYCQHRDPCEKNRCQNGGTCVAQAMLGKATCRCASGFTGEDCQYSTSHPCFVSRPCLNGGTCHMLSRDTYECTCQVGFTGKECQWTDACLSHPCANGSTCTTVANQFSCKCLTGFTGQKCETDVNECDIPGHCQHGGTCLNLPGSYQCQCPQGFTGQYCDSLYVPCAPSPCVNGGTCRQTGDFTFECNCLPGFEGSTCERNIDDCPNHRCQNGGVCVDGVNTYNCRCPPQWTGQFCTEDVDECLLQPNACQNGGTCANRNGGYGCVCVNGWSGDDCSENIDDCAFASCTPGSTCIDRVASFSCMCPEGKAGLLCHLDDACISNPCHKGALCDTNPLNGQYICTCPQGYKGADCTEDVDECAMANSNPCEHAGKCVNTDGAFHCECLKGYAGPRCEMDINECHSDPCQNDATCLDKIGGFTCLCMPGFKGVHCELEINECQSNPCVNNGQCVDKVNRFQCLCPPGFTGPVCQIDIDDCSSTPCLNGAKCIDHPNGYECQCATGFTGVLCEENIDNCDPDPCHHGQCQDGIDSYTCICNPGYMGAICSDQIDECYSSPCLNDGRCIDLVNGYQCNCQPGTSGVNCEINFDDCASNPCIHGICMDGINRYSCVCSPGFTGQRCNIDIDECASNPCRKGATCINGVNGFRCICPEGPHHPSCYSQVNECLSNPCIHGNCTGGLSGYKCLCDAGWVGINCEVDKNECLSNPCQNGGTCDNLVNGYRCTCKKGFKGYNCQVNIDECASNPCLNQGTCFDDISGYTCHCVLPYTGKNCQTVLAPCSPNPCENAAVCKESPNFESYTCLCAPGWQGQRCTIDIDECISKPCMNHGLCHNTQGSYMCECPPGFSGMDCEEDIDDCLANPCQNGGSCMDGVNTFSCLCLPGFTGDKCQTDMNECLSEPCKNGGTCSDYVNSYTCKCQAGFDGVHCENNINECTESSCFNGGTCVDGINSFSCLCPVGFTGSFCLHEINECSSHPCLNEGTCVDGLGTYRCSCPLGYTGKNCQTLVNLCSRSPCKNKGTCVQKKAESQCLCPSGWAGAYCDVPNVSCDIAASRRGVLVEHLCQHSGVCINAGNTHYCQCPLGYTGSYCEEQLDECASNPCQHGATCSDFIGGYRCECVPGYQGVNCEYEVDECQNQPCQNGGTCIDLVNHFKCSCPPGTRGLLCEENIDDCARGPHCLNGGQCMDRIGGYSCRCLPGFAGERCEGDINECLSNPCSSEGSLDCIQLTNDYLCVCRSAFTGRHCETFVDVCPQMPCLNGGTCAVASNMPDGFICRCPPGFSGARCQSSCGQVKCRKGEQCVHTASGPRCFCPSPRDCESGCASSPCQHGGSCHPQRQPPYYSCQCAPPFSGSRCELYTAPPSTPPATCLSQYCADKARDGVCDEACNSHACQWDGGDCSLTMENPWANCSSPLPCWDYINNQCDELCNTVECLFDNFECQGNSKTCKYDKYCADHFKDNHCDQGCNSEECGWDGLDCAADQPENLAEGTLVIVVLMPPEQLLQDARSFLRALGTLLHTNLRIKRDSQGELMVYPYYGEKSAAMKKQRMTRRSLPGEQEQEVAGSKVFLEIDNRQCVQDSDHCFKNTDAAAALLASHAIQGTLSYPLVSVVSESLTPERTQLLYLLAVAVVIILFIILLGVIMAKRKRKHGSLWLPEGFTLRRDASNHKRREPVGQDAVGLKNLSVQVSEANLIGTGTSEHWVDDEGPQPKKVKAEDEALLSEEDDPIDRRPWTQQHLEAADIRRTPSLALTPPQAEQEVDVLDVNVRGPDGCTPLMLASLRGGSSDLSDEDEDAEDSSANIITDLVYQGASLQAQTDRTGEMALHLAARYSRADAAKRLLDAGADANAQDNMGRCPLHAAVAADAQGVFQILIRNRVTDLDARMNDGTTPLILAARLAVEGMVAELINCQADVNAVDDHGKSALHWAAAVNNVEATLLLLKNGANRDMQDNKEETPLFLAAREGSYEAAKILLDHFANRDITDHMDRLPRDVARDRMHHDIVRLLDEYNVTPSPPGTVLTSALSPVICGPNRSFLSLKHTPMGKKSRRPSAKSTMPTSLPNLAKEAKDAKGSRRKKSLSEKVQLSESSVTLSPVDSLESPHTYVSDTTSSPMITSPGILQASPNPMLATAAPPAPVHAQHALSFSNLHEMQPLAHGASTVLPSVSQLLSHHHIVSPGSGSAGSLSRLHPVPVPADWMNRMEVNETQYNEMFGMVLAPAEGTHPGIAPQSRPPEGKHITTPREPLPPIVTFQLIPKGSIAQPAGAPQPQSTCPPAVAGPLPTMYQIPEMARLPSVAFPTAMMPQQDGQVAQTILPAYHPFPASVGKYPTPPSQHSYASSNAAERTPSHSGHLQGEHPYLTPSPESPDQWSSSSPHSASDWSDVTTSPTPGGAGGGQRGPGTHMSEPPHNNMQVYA
Chain of Torsin-1A-interacting protein 2 (Homo sapiens) (Q8NFQ8 whole entry, looked up): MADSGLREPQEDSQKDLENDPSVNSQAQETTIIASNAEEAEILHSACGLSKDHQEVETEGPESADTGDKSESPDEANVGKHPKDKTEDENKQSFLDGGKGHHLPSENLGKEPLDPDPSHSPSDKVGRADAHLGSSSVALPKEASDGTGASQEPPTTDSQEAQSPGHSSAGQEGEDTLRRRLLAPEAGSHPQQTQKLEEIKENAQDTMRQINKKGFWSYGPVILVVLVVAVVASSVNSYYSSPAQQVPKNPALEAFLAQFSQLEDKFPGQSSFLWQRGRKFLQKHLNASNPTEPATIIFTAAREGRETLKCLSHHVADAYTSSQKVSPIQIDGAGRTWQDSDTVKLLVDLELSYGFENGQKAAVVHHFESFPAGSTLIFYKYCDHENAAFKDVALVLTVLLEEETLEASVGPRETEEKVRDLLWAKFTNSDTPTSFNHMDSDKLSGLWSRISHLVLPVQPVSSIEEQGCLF

| Structure (SMILES) | composite z-score [1] | composite z-score [2] | composite z-score [3] | composite z-score [4] | composite z-score [5] | composite z-score [6] | composite z-score [7] | z-score [8] | composite z-score [9] | composite z-score [10] | composite z-score [11] | z-score [12] | z-score [13] | z-score [14] | composite z-score [15] | z-score [16] | composite z-score [17] | composite z-score [18] | composite z-score [19] | composite z-score [20] |
| --- | --- | --- | --- | --- | --- | --- | --- | --- | --- | --- | --- | --- | --- | --- | --- | --- | --- | --- | --- | --- |
| CCCCc1cn(C[C@H](Cc2ccccc2)NC(=O)N[C@H](CO)CCc2oc(C(C)=O)c(C(=O)OC)c2C(=O)OC)nn1 | -0.422 | 0.651 | -0.166 | 0.864 | 1.56 | 0.979 | 1.32 | 0.833 (inactive) | 0.839 | -0.0994 | 1.54 | -0.425 (inactive) | -0.0326 (inactive) | -0.173 (inactive) | 1.7 | 0.0003 (inactive) | 0.165 | 1.14 | 1.1 | 0.114 |
| COc1ccc(C(=O)Nc2ccc(CN3C(=O)[C@@]4(O[C@@H](CC(=O)N5CCC[C@H]5CO)[C@H]([Si](C)(C)c5ccc(OC)cc5)[C@H]4C)c4ccccc43)cc2)cc1 | -0.172 | 0.195 | -0.0202 | 0.577 | 1.47 | 1.3 | 1.16 | -4.05 (inactive) | 0.543 | 0.176 | 1.55 | -0.466 (inactive) | -0.838 (inactive) | -0.436 (inactive) | 2.07 | 0.632 (inactive) | -0.0134 | 1.05 | 1.09 | 0.131 |
| COC(=O)[C@@]1(Cc2ccccc2)[C@H]2c3cc(C(=O)N4CCCC4)n(Cc4nc5ccccc5[nH]4)c3C[C@H]2CN1C(=O)c1ccccc1 | 1.19 | 0.74 | -0.0879 | 0.115 | 1.72 | 2.07 | 0.807 | 2.63 (inactive) | 1.65 | 0.507 | 1.54 | -0.0672 (inactive) | 0.193 (inactive) | 1.63 (inactive) | 3.82 | 0.0607 (inactive) | 0.746 | -0.192 | 1.11 | 0.13 |
| COCCOC(=O)N1C(=O)[C@@]2(c3cc(C#CC4=CCCCC4)ccc31)[C@H](C(=O)N1CCc3cc(OC)c(OC)cc3C1)[C@H]1C(=O)O[C@H](c3ccccc3)[C@H](c3ccccc3)N1[C@@H]2c1ccc(OCCO)cc1 | -0.137 | 0.492 | -0.0094 | 0.599 | 1.1 | 0.101 | 1.21 | 0.235 (inactive) | 0.533 | -0.0121 | 1.55 | 1.34 (inactive) | 0.713 (inactive) | 3.16 (inactive) | 2.49 | -0.217 (inactive) | -0.119 | 0.916 | 1.09 | -0.0357 |
| COc1ccc([Si](C)(C)[C@H]2[C@H](CC(=O)N3Cc4ccccc4C[C@H]3CO)O[C@@]3(C(=O)N(Cc4ccc(N5CCC5=O)cc4)c4ccccc43)[C@@H]2C)cc1 | 0.061 | 0.859 | 0.0967 | 0.265 | 0.198 | 1.08 | 1.2 | -4.57 (inactive) | 0.983 | 0.115 | 1.54 | -1.57 (inactive) | 0.52 (inactive) | 0.98 (inactive) | 2.6 | 1.65 (inactive) | 0.148 | 1.57 | 1.14 | 0.0321 |
| COc1ccc(CCNC(=O)[C@@H]2c3ccccc3C(=O)N(C3Cc4ccccc4C3)[C@H]2c2ccc(CO)cc2)cc1 | 0.287 | -0.249 | 0.0628 | 0.219 | -0.395 | 1.49 | 1.05 | -1.06 (inactive) | -0.183 | 0.113 | 1.34 | 0.629 (inactive) | 0.0128 (inactive) | 0.332 (inactive) | 1.75 | -0.141 (inactive) | 0.0349 | -0.155 | -0.145 | -0.0624 |
